About 83,000 compounds went through this panel and 20% of them were active in at least one assay; those are over-represented in the sample as a whole.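 Single-dose data. Exposure time 48 hours. Values below 10 considered active.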 Activity calls are given as the source filed them.
Assays:
Assay in all cases: NCI-60 one-dose screen, 48 h (100 = growth as untreated, 0 = no growth, -100 = all killed)
Settings in all cases: 10 µM unless noted
[1] = tested on: T-47D breast
[2] = tested on: BT-549 breast
[3] = tested on: MDA-MB-435 melanoma
[4] = tested on: SW-620 colon
[5] = tested on: MCF7 breast
[6] = tested on: HCT-116 colon
[7] = tested on: HCC-2998 colon
[8] = tested on: KM12 colon

Measured: growth

Cc1ccc(C2=C/C(=C/c3ccc(Br)cc3)C(=O)N2CCc2ccc(S(N)(=O)=O)cc2)cc1
inactive: [1] 75.9% | [2] 98.1% | [3] 101% | [4] 103% | [5] 88.5% | [6] 95.2% | [7] 105% | [8] 100%

CCN(CC)c1ccc2cc(NC(=O)OCCNC(=O)CCNC(=O)[C@H](CC(C)C)NC(=O)C(C)(C)NC(=O)C(C)(C)NC(=O)[C@H](CC(C)C)NC(=O)CCNC(=O)C(C)(C)NC(=O)[C@H](CC(C)C)NC(=O)CCNC(=O)[C@@](C)(CC)NC(=O)[C@H](C)NC(=O)CCNC(=O)C(C)(C)NC(=O)[C@H](C)NC(=O)[C@@H]3CCCN3C(=O)[C@@](C)(CC)NC(=O)[C@H](Cc3ccccc3)NC(=O)C3CCCN3C(=O)C(C)(C)NC(=O)C3CCCN3C(=O)C(C)(C)NC(C)=O)c(=O)oc2c1 (some centres not stated)
active: [1] -71.4% | [2] -93.3% | [3] -76.2% | [4] -77.4% | [5] -88.2% | [6] -91.2% | [7] -94.2% | [8] -98.5%

COc1ccc(NC(=S)NNc2ccc(-c3ccc(OC)c(OC)c3)nn2)cc1
inactive: [1] 96.4% | [2] 98.5% | [3] 107% | [4] 102% | [5] 96.5% | [6] 102% | [7] 109% | [8] 104%

COc1ccc(/C=C/C(=C/c2c(O)[nH]c3cc(Br)ccc23)N=O)cc1
inactive: [1] 103% | [2] 106% | [3] 108% | [4] 113% | [5] 104% | [6] 99.7% | [7] 121% | [8] 97.1%

CNc1cc(C(=O)O)nc(NC)n1
inactive: [1] 102% | [2] 88.7% | [3] 95.6% | [4] 98.1% | [5] 99.4% | [6] 104% | [7] 94.7% | [8] 102%

CCOC(=O)c1c[nH]c2cc(OCC3CC3)c(OCC3CC3)cc2c1=O
inactive: [1] 109% | [2] 113% | [3] 107% | [4] 100% | [5] 104% | [6] 111% | [7] 107% | [8] 95.7%

CCOc1cccc2c(NC(C)CCCN(CC)CC)c(C)cnc12 (configuration not stated)
inactive: [1] 115% | [2] 99.8% | [3] 101% | [4] 96.6% | [5] 97.7% | [6] 93.4% | [7] 115% | [8] 99.1%

CC(C)=CC/C=C(/C)[C@H]1CC[C@]2(C)[C@@H]1CC[C@@H]1[C@@]3(C)CC/C(=N/O)C(C)(C)[C@@H]3CC[C@]12C
inactive: [1] 27.2% [100 µM] | [2] 61.5% [100 µM] | [3] 52.2% [100 µM] | [4] 61.3% [100 µM] | [5] 36.1% [100 µM] | [6] 24.1% [100 µM] | [7] 69.5% [100 µM] | [8] 51.6% [100 µM]

O=C(N=c1n(-c2ccccc2)nc2n1CCN2C1=NCCN1)c1ccc(Cl)cc1
inactive: [1] 83.9% | [2] 101% | [3] 42.1% | [4] 79.5% | [5] 86.4% | [6] 103% | [7] 73% | [8] 99.3%

Clc1ccc2nc(-c3ccc(-c4ccc(/C=N/NC5=NCCN5)cc4)s3)cn2c1
inactive: [1] 92.6% | [2] 91.6% | [3] 101% | [4] 29.7% | [5] 79.4% | [6] 86.8% | [7] 109% | [8] 103%

CC(C)c1ccc(/C=N/N=C(N)N)cc1
active: [3] -28.7% | [5] 8.1%
inactive: [1] 91% | [2] 86.3% | [4] 36.2% | [6] 84.3% | [7] 50.9% | [8] 27.7%

CC1(C)CC[C@]2(C(=O)O)CC[C@]3(C)C(=CC[C@@H]4[C@@]5(C)C/C(=C/c6cccnc6)[C@H](O)C(C)(C)[C@@H]5CC[C@]43C)[C@@H]2C1
active: [2] 0.607% [100 µM] | [3] 7.02% [100 µM] | [5] 3.95% [100 µM] | [6] -33.4% [100 µM] | [7] -37.5% [100 µM] | [8] -38.1% [100 µM]
inactive: [1] 15.1% [100 µM] | [4] 13.3% [100 µM]

O=C1/C(=C/c2ccc(OCc3ccccc3)cc2)Oc2cc(OCCN3CCCCC3)ccc21
inactive: [1] 63.4% | [2] 85.3% | [3] 54.7% | [4] 71.1% | [5] 65.2% | [6] 52.3% | [7] 90.5% | [8] 82.3%

CSc1nc2c(c(=O)n1C)C1(C(=O)N(Cc3ccccc3)c3ccccc31)c1c(nc(SC)n(C)c1=O)N2
inactive: [1] 63.7% | [2] 104% | [3] 107% | [4] 94.3% | [5] 82.6% | [6] 93% | [7] 99.6% | [8] 87.9%

CSc1cccc([N+](=O)[O-])c1
inactive: [1] 90.1% | [2] 104% | [3] 100% | [4] 108% | [5] 108% | [6] 100% | [7] 108% | [8] 113%

CC1(C)S[C@@H]2[C@H](NC(=O)[C@H](C(=O)O)c3cccs3)C(=O)N2[C@H]1C(=O)O
inactive: [1] 102% | [2] 96.2% | [3] 106% | [4] 113% | [5] 110% | [6] 108% | [7] 103% | [8] 106%

CCOC(=O)c1cc(C(=O)c2ccc(OC)c(OC)c2)n2ccc(-c3ccccn3)cc12
inactive: [1] 23.1% | [2] 93.6% | [3] 70.7% | [4] 58.6% | [5] 73.3% | [6] 99.9% | [7] 90.5% | [8] 77.4%

COc1ccc(C(=O)CSc2nnc(-c3cc(-c4ccccc4)nc4ccccc34)o2)cc1
inactive: [1] 108% | [2] 105% | [3] 106% | [4] 107% | [5] 103% | [6] 101% | [7] 118% | [8] 105%

CCOc1ccccc1/C=N\Nc1ccc(S(=O)(=O)c2ccc(N/N=C/c3ccccc3OCC)cc2)cc1
inactive: [1] 75.6% | [2] 83.4% | [3] 99.3% | [4] 97.9% | [5] 79.1% | [6] 87.5% | [7] 107% | [8] 91.5%

COc1ncc(-c2ccc3nccc(C#CCCCCC(=O)O)c3c2)cc1NS(=O)(=O)c1ccc(F)cc1F
active: [1] -18.1% | [2] 4.54% | [5] 6.95%
inactive: [3] 29.5% | [4] 50.7% | [6] 41.1% | [7] 29.4% | [8] 41.6%

CC(=O)CC(=O)SC1=NCCS1
inactive: [1] 104% | [2] 116% | [3] 106% | [4] 97.7% | [5] 108% | [6] 116% | [7] 112% | [8] 102%

C#C[C@]1(O)CC[C@H]2[C@@H]3CC=C4c5nc(Nc6ccc(OC)cc6OC)sc5CC[C@]4(C)[C@H]3CC[C@@]21C
inactive: [1] 22.3% | [7] 29.8%
active: [2] -16.7% | [3] -4.22% | [4] -12.8% | [5] 4.51% | [6] -21.1% | [8] -50.4%

Cn1cc(-c2nnc(-c3cn(C)c4ncccc34)s2)c2ccccc21
active: [3] 9.15%
inactive: [1] 47.9% | [2] 68.3% | [4] 61.6% | [5] 58.6% | [6] 76.6% | [7] 82.6% | [8] 25.4%

CO[C@H]1CC[C@@]2(C)C(=CC[C@H]3[C@@H]4C[C@H](O)C[C@@]4(C)CC[C@@H]32)C1
active: [3] -16.9%
inactive: [1] 54% | [2] 79.5% | [4] 28.8% | [5] 25.7% | [6] 29.2% | [7] 68.4% | [8] 35.7%

CCOC(=O)c1cc(C#N)n2ncc3ccccc3c12
inactive: [1] 92.2% | [2] 91.5% | [3] 103% | [4] 98% | [5] 87.2% | [6] 90.8% | [7] 104% | [8] 102%

CC[C@]1(O)CC2CN(CCc3c([nH]c4ccccc34)[C@@](C(=O)OC)(c3cc4c(cc3OC)N(C=O)[C@H]3[C@@](O)(C(=O)OC)[C@H](OC(C)=O)[C@]5(CC)C=CCN6CC[C@]43[C@@H]65)C2)C1 (some centres not stated)
active: [3] -25.7% | [6] 5.51% | [7] 0.206% | [8] -30.7%
inactive: [1] 91% | [2] 15.7% | [4] 24% | [5] 21.9%

c1coc2occoc=2o1
inactive: [1] 98% | [2] 104% | [3] 102% | [4] 110% | [5] 104% | [6] 109% | [7] 108% | [8] 106%

Cn1cc(-c2nnc(-c3cn(C)c4ncc(Br)cc34)s2)c2cc(Br)ccc21
inactive: [1] 67.6% | [2] 96.2% | [3] 92.1% | [4] 96.4% | [5] 74.1% | [6] 96.4% | [7] 103% | [8] 94.6%

CC1(C)CC[C@]2(C(=O)OC(=O)[C@]34CCC(C)(C)C[C@@H]3C3=CC[C@@H]5[C@@]6(C)CCC(=O)C(C)(C)[C@@H]6CC[C@@]5(C)[C@]3(C)CC4)CC[C@]3(C)C(=CC[C@@H]4[C@@]5(C)CCC(=O)C(C)(C)[C@@H]5CC[C@]43C)[C@H]2C1
inactive: [1] 48.1% [100 µM] | [2] 75.3% [100 µM] | [3] 63.2% [100 µM] | [4] 70% [100 µM] | [5] 51.8% [100 µM] | [6] 41% [100 µM] | [7] 98.2% [100 µM] | [8] 67.2% [100 µM]

From PubChem BioAssay (NCI)
